This excerpt belongs to a sample that is enriched for hits.
GIRK2 act: Activators of human GIRK2-containing channels; P48051; HEK293 GIRK2/NPY4 cells, thallium flux fluorescence; activation (% efficacy), % for hits at 37.5 µM; 34,000 tested, under 10 active; AID 1259324;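 active = primary screen hit, no activity in plain HEK293 cells, and in GIRK2-only cells above 5% efficacy rising with concentration; inactive = the rest, including fluorescent compounds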;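 also: efficacy is normalized control-subtracted fluorescence 15 s after thallium addition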
Target sequence (P48051 whole entry, looked up): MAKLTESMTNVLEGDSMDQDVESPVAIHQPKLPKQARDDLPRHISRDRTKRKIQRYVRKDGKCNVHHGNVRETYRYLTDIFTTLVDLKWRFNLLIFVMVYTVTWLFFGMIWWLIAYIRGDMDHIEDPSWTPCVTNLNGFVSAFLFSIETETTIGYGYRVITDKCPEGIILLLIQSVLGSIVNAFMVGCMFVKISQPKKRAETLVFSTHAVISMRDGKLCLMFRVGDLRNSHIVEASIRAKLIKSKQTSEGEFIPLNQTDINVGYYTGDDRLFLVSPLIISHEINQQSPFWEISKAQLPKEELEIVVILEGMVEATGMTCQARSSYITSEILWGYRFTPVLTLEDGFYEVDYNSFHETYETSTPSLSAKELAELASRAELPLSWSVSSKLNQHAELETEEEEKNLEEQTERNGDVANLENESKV
AMPAR-TARP mod: modulators of AMPA receptor GluA2-stargazin complexes; HEK293 GluA2+stargazin, membrane potential dye (FDSS), glutamate EC50; hits were called plate by plate, in both directions; O88602+P19491; calls only at 30 µM; actives 3.5% (n = 40,000);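 active = any of four per-well response measures lying three or more SD from its plate-wide compound average, in either direction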
* marks the source's active call; other numbers are inactive results; i = inactive; / = no result given; + = active, no number.

SMILES	GIRK2 act	AMPAR-TARP mod
O=C(COc1ccccc1)N(CCN1CCOCC1)c1nc2ccc(Cl)cc2s1	/	i
COc1cccc(/C=C2\Oc3cc(OC(=O)N(C)C)ccc3C2=O)c1	/	i
COc1ccc(NC2(C#N)CCCCC2)cc1	i	+
CS(=O)(=O)c1ccc(CC(=O)Nc2ccc(Cl)cc2C(=O)c2ccccc2Cl)cc1	/	+
COc1ccc(C)c2sc(N(CCN3CCOCC3)C(=O)Cc3ccccc3)nc12	/	i
CCS(=O)(=O)c1ccc(CC(=O)Nc2ccc(Cl)cc2C(=O)c2ccccc2)cc1	/	i
